Bioassay records deposited in PubChem BioAssay by National Center for Advancing Translational Sciences (NCATS).
JMJD2A Tudor inh: qHTS Assay for Inhibitors of JMJD2A-Tudor Domain; AlphaScreen JMJD2A-Tudor / H3K4me3 peptide binding; Potency, µM (series often up to 114 µM), for the others: top-dose activity change, negative = inhibition, actives largely listed as inhibitors; hit rate 4.4% among 390,000; Lysine-specific demethylase 4A (Homo sapiens), O75164; note: % is set by controls: 0 for no effect and ±100 for the full control effect; nearly all actives have a fitted effect of over 50% in size
HP1b binding inh: HTS for Inhibitors of HP1-beta Chromodomain Interactions with Methylated Histone Tails. Chromobox protein homolog 1 (Homo sapiens), P83916. AlphaScreen HP1-beta / biotin-H3K9me3 peptide binding. Potency, µM (titrated, usually from 114 µM), inactives show at the highest dose activity change, negative = inhibition, actives largely listed as inhibitors. hit rate 0.56% among 390,000. AID 540317, 2011; note: nearly all actives have a fitted effect of over 70% in size
Target sequence (P83916 whole entry, looked up): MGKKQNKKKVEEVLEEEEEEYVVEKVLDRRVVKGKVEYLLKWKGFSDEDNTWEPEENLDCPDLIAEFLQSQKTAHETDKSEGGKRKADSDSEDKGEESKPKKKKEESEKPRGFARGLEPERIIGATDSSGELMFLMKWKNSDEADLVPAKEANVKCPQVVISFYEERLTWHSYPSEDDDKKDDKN
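HP1-beta protein (50 nM final) preincubated 30 min at room temperature with biotinylated H3(1-18)K9me3 peptide (50 nM) in PBS pH 7.4, 0.01% Tween-20, then compound added for 30 min. AlphaScreen streptavidin donor/nickel chelate acceptor beads (10 ug/mL final), 30 min dark, luminescence read.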
Sfp PPTase inh: qHTS Assay for Inhibitors of Bacillus subtilis Sfp phosphopantetheinyl transferase (PPTase); 4'-phosphopantetheinyl transferase ffp (Bacillus subtilis), Q9F4F7; Biochemical Sfp PPTase activity, qHTS; Potency, µM, for the others: largest response in the series, negative = inhibition, usual class: inhibitors; hit rate 3.5% among 310,000;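 note: the enzyme is Sfp with the accession as filed and its product quenches rhodamine fluorescence; 0% = enzyme reaction without inhibitor and -100% = no enzyme wells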
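Sfp 15 nM + cpd, 15 min RT; start w/ rhodamine-CoA 5 uM, BHQ-2-YbbR 12.5 uM (final); 50 mM Hepes pH 7.6, 10 mM MgCl2, 0.01% NP-40, 0.01% BSA; read 525/598 nm at 0 and 30 min.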
G9a inh: qHTS Assay for Inhibitors of Histone Lysine Methyltransferase G9a; Potency, µM (doses to about 102 µM), without a hit: at the top dose activity, negative = inhibition, most hits filed as inhibitors; Histone-lysine N-methyltransferase EHMT2 (Homo sapiens), Q96KQ7; G9a H3K9 monomethylation, AlphaScreen, 2 h; hit rate 8.8% among 350,000; note: % is set by controls: 0 for no effect and ±100 for the full control effect; nearly all actives have a fitted effect of over 75% in size
Target sequence (Q96KQ7 913-1193 limits assumed): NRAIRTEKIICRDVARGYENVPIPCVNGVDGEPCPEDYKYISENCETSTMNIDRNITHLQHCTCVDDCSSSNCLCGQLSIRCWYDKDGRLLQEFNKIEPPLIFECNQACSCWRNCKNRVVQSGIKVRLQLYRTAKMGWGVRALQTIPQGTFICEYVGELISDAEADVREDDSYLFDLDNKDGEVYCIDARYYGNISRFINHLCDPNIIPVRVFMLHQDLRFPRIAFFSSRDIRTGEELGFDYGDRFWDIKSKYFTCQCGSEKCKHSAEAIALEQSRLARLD
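Quantitative HTS format: methyltransferase activity on a biotin-tagged H3K9 peptide is measured by AlphaScreen, using a rabbit anti-monomethyl-H3K9 antibody with streptavidin donor and anti-IgG acceptor beads. Final levels are 20 nM enzyme, 500 nM peptide, 20 uM SAM; 2 h RT.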
L3MBTL1 inh: qHTS Assay for the Inhibitors of L3MBTL1. Lethal(3)malignant brain tumor-like protein 1 (Homo sapiens), Q9Y468. AlphaScreen L3MBTL1–H3K9me1 peptide binding. Potency, µM (highest dose often 57.1 µM), for the others: at the top dose activity, negative = inhibition, actives largely listed as inhibitors. hit rate 0.66% among 230,000. AID 485360, 2010; note: % is set by controls: 0 for no effect and ±100 for the full control effect; nearly all actives have a fitted effect of over 60% in size
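AlphaScreen proximity signal between nickel-chelate acceptor and streptavidin donor beads (final 10 ug/mL) reports binding of 50 nM L3MBTL1 to 75 nM biotin-H3 K9me1 peptide; complex incubated with compounds 30 min at room temperature; cefsulodin titration as control.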
BAZ2B block: qHTS Assay for Inhibitors of BAZ2B; Bromodomain adjacent to zinc finger domain protein 2B (Homo sapiens), Q9UIF8; AlphaScreen BAZ2B-H3K14Ac peptide displacement; Potency, µM (titrated, usually from 114 µM), inactives show at the highest dose activity change, negative = inhibition, usual class: inhibitors; hit rate 4.4% among 360,000; AID 504333, 2011; note: % is set by controls: 0 for no effect and ±100 for the full control effect; nearly all actives have a fitted effect of over 60% in size
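BAZ2B 50 nM plus b-H3(5-23)K14Ac 50 nM, PBS pH 7.4/0.01% Tween-20, 30 min RT; compound added (max 110 uM), 30 min RT; streptavidin donor/Ni-chelate acceptor beads 10 ug/mL final, 20 min dark; AlphaScreen read.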
Numbers without * were called inactive; ? = inconclusive; / = no result given; [ ] = another dose, or the depositor's remark. Most compounds without a hit are left out; they make up all but 12% or so of the library. Calls come from the whole dose curve; as a rule, active = well fitted curve in the direction sought with a large enough effect; inconclusive = small, poorly fitted or top-dose-only effect, or another doubt; inactive = no such curve, though single readings can be large; an effect the other way counts as inactive or inconclusive. Potency is the fitted concentration of half-maximal effect.

SMILES	JMJD2A Tudor inh	HP1b binding inh	Sfp PPTase inh	G9a inh	L3MBTL1 inh	BAZ2B block
N#Cc1ccc(NC(=O)Cn2c3[n+](c4ccc(C(F)(F)F)cc42)CCCCC3)cc1	14.1µM*	-7.5%	-14.9%	?	-2.8%[11.4 µM]	-13.1%
Cc1c(C(=O)Nc2ccccc2N2CCN(C)CC2)oc2ccc(F)cc12	?	?	/	31.6µM*	5.7%	-30.6%
COc1cccc(Cn2c(=O)cnc3cnc(N(C)C)nc32)c1	/	/	31.0%	1.6%[0.501 µM]	/	/
Nc1c(-c2ccccc2)c(CN2CCOCC2)nn1-c1ccc(F)cc1	8.3%	18.8%	18.4%	20µM*	-2.2%	-12.2%
CC(=O)c1cccc(OCC(O)CNCC2COc3ccccc3O2)c1 (stereo unspecified)	0.794µM*	50.1µM*	?	25.7%[0.501 µM]	/	31.6µM*
CCCCNC(=O)NC1(C(F)(F)F)Oc2ccccc2O1	-20.3%	27.3%	9.2%	?	/	40.6%
CN(C)C(=O)CCc1ccc2c3c([nH]c2c1)[C@]1(C)[C@@H](C(=O)N2CCOCC2)C[C@H](CC(=O)NCCCn2ccnc2)C(=O)N1CC3	-13.0%	51.9%	/	/	2.5%	/
CCc1nc(N2CCN(CC(=O)NCC3CCCO3)CC2)c(C#N)c2c1COC(C)(C)C2 (stereo unspecified)	-0.8%	33.0%	-29.0%	/	/	50.1µM*
CCOc1ccccc1CNC(=O)C1CCN(S(=O)(=O)c2cccc3nonc23)CC1	-13.7%	9.6%	/	0.7%[59 µM]	/	-3.0%
O=C(N/N=C/c1ccc(O)cc1O)c1ccncc1	56.2µM*	51.0%	13.3%	41.1%	/	31.6µM*
O=C(c1ccncc1)N1CCC2(CC1)CN(c1ccccc1)C2	/	/	-5.5%	28.3%[12.7 µM]	/	/
CC(=O)Nc1ccc(S(=O)(=O)NNC(=O)COc2cccc(C)c2)cc1	50.1µM*	-21.3%	79.4µM*	6.31µM*	0.0%	5.5%[57.1 µM]
Cc1nc(-c2ccc(Cl)cc2)oc1COC(C)(C)C(=O)O	/	/	23.3%	-5.4%[12.7 µM]	/	/
CCN(CC)Cc1cc2ccccc2c2c1COC2	-1.6%	43.6%	6.7%	-14.6%	-6.9%	-3.8%
CCc1cccc(OCCN2CCCC2)c1	31.6µM*	?	-26.6%	?	-7.1%	56.2µM*
COc1ccc(OCC(=O)OCC(=O)Nc2ccc3[nH]c(=O)[nH]c3c2)cc1	-11.5%	19.0%	/	8.91µM*	5.6%	-4.1%
Fc1ccc(-c2nnc3sc(C4COc5ccccc5O4)nn23)cc1 (stereo unspecified)	-15.3%	6.1%	-8.2%	-38.4%	-5.2%	-4.9%
Cc1cc(C)n2nc(C(=O)Nc3ccc(N4CCOCC4)cc3)nc2n1	-6.3%	35.2%	-6.9%	10µM*	/	-8.5%
COc1ccccc1-c1cccc([C@@H]2C[C@H]3[C@H](CON3C)CN2C(=O)C(C)(C)C)c1	-6.5%	21.0%	/	/	/	/
NC(=O)CSc1ncc(-c2ccc([N+](=O)[O-])cc2)[nH]1	-12.7%	23.8%	8.0%	?	/	-2.8%
CCOc1ccc(NC(=O)N2CCOc3ccccc32)cc1	-14.1%	33.3%	/	-17.2%[59 µM]	/	-9.5%
CC1CCN(C(=O)C2CCC(=O)N(Cc3ccc(Cl)cc3)C2)CC1 (stereo unspecified)	-18.1%	1.8%	13.1%	2.1%	/	-2.7%
O=C(N=C1SCC(=O)N1c1ccccc1Cl)c1ccco1	-24.4%	35.7%	-3.6%	50.1µM*	-18.0%	-3.8%
COc1ccc2nc(Nc3sc4c(c3C(N)=O)CCCC4)sc2c1	?	22.4µM*	44.7µM*	3.16µM*	-8.7%	?
Nc1nnc(SCCCC(=O)c2ccccc2)s1	-5.0%	34.2%	13.5%	16.3%	0.3%	-4.9%
SMILES	JMJD2A Tudor inh	HP1b binding inh	Sfp PPTase inh	G9a inh	L3MBTL1 inh	BAZ2B block
COc1ccc(CCNc2ccc(C(CC(N)=O)NC(=O)c3cc(OC)ccc3OC)cc2[N+](=O)[O-])cc1 (stereo unspecified)	?	-19.0%	6.2%	44.7µM*	-29.3%	31.6µM*
Cc1c(C(=O)N/N=C/c2ccccn2)nnn1-c1nonc1N	89.1µM*	29.5%	?	?	/	44.7µM*
CC1(C)CC(=O)C(N=Nc2ccc(S(=O)(=O)N3CCOCC3)cc2)=C(O)C1	35.5µM*	3.3%	-4.7%	-17.3%[59 µM]	18.3%	-15.6%
Cc1cccc(OCC(=O)Nc2nonc2-c2ccc(Br)cc2)c1C	-20.9%	34.0%	/	-1.9%[59 µM]	/	0.6%
COc1ccccc1NC(=O)C1=C(C)Nc2nc(SCc3ccccc3)nn2C1c1ccccn1 (stereo unspecified)	-13.0%	8.1%	/	6.5%[59 µM]	/	-0.7%
CCOC(=O)C1CCN(c2nc(C)cc(C)c2C#N)CC1	26.7%	75.3%	7.6%	10.7%[12.7 µM]	18.8%	-4.5%
CCOc1cc(N2CCOCC2)c(OCC)cc1NC(=O)Cc1ccccc1OC	?	?	-13.0%	?	-20.5%	44.7µM*
COC(=O)c1c(NC(=O)c2c(-c3ccccc3Cl)noc2C)sc2c1CCC2	-7.6%	25.2%	28.2µM*	?	/	2.9%
Cc1cc(C)nc(N(C#N)Cc2ccccc2C)n1	4.8%	57.9%	-8.2%	/	30.8%	13.2%
O=S(=O)(c1ccc(Cl)cc1)N1CCN(Cc2c[nH]c3ccccc23)CC1	3.2%	26.2%	10.0%	-31.6%[59 µM]	/	-35.6%
COc1cccc2oc3ccc(C#Cc4ccccn4)cc3c(=O)c12	-15.5%	29.7%	0.4%	50.1µM*	-5.6%	-7.9%
